# Assay outcomes: PubChem BioAssay, National Center for Advancing Translational Sciences (NCATS)
# Only some compounds are listed: those with a hit (about 1.8% of all), similar ones and a draw of the others.
# GRP78 ERSR act = inducers of ER stress response in human glioma cells | AID 602332 | actives 0.02% (n = 420,000) | Potency, µM, actives largely listed as activators | U87-MG GRP78 promoter luciferase reporter, 16 h; further: series mostly up to about 76 µM; nearly all actives have a fitted effect of over 35% in size
#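 Stably transfected U87-MG glioma cells carrying a GRP78-based luciferase sensor; 16 h compound incubation. Luminescence end-point read 10 min after Bright-Glo addition at room temperature.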
# MBNL1-CUG inh = MBNL1-poly(CUG) RNA binding inhibition; Q9NR56; TR-FRET MBNL1-His/biotin-(CUG)12 binding, 665/545 ratio; Potency, µM (titrated, usually from 57.5 µM), usual class: inhibitors; actives 0.036% (n = 280,000); active means well fitted inhibition curve with a large enough effect in the signal ratio, with a control signal flat, not every such curve was filed as active; inconclusive means small, poorly fitted or top-dose-only effect, or effect the other way, or a change in a side signal; inactive means no such curve, though single readings can be large or run the other way; the % refers to the signal ratio
# Target sequence (Q9NR56 whole entry, looked up): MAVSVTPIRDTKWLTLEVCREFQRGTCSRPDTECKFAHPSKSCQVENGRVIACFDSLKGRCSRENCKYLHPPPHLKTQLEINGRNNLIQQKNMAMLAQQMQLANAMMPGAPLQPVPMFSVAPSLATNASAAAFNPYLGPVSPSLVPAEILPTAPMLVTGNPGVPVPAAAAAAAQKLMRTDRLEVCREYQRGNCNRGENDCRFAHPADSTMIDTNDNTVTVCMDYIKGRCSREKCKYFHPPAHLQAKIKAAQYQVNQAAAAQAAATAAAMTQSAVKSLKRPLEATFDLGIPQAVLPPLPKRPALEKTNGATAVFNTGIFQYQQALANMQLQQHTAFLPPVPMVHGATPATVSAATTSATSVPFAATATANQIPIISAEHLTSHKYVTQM
#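 MBNL1-His + Biotin-(CUG)12, cpd titration 92 nM–58 uM; Tb anti-His Ab 0.055 ng/ul, SA-XL665 5 nM (final); 60 min RT; ratiometric 665/545 nm, Ex 340 nm; normalized to buffer and full-complex controls.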
# Mito fusion yeast = blocks mitochondrial division or promotes mitochondrial fusion. S. cerevisiae fusion-defective mutant growth rescue, CellTiterGlo 48 h. Potency, µM (highest dose often 46.1 µM), actives largely listed as activators. actives 0.23% (n = 320,000); further: nearly all actives have a fitted effect of over 45% in size
#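 S. cerevisiae fusion-defective temperature-sensitive mutants (e.g. fzo1-1, mgm1-5) grown 48 h at 37C in YPEG (ethanol/glycerol non-fermentable) medium with 23 nl compound per well; growth rescue read as CellTiterGlo luminescence.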
# ClpP mod = qHTS Assay for Activators of ClpP; ATP-dependent Clp protease proteolytic subunit (Bacillus subtilis (strain 168)), P80244; actives 1.9% (n = 340,000); purified B. subtilis ClpP, FRET peptide cleavage, 20 min; Potency, µM (titrated, usually from 57.5 µM); active means well fitted falling curve with a large enough effect; inconclusive means small, poorly fitted or top-dose-only effect; inactive means no such curve, though single readings can be large or run the other way; further: the source files actives as falling curves though it sought activators and does not explain the sign; nearly all actives have a fitted effect of over 65% in size
#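 Purified B. subtilis ClpP, 10 microg/mL final in Tris/HCl pH8 with KCl, BSA, glycerol and Tween-20, cleaved an Abz/nitrotyrosine-quenched decapeptide. Fluorescence (ex 320, em 430) was read at 0 and 20 min at room temperature. Delta was normalized to 5.8 microM ADEP and DMSO/no-enzyme controls.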
# TCR activator = T cell receptor activation | primary human leukocytes, anti-CD3, IL-2 HTRF, 48 h | Potency, µM (doses to about 9.22 µM), most hits filed as activators | 330,000 tested, under 10 active | AID 504894
#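 1) Mix primary human leukocytes, a-CD3 beads and compound. 2) Incubate 48 hr. 3) Add HTRF IL-2 reagents (a-IL-2-K, a-IL-2-d2).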
# AT treatment = potential ataxia-telangiectasia treatments restoring KAP-1 phosphorylation; F2112 A-T fibroblasts, KAP-1 phosphorylation AlphaLISA; neocarzinostatin DNA damage 30 min before lysis; Potency, µM (series often up to 57.5 µM), actives largely listed as activators; actives 0.19% (n = 320,000); further: nearly all actives have a fitted effect of over 45% in size
#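 ATM-like activity read as KAP-1 phosphorylation via AlphaLISA donor/acceptor antibody pairs after lysis and 6 hr at 25C. Cells were ATM-null patient fibroblasts (F2112, hTERT), dosed 60 min, then exposed to the DSB inducer NCS for 30 min.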
# ClpP validation = inhibits B. subtilis ClpP protease, hit validation; shares compounds with ClpP mod; Potency, µM (titrated, usually from 57.5 µM), actives largely listed as inhibitors; actives 40% (n = 470); purified B. subtilis ClpP, FRET-FV substrate cleavage, 20 min; further: nearly all actives have a fitted effect of over 70% in size
# Numbers stand for hits; - = inactive; ? = inconclusive; . = no result shown. Unless noted, the call rests on the fitted dose curve; in most records, active means well fitted curve in the direction sought with a large enough effect; inconclusive means small, poorly fitted or top-dose-only effect, or another doubt; inactive means no such curve, though single readings can be large; an effect the other way counts as inactive or inconclusive.
SMILES,GRP78 ERSR act,MBNL1-CUG inh,Mito fusion yeast,ClpP mod,TCR activator,AT treatment,ClpP validation
COc1ccc(-n2c(-c3cccc(OC)c3)nc(=S)c3c2CCCC3)cc1,-,?,-,-,-,-,-
CS/C(N)=C(C#N)/C(C#N)=C(\N)SC,-,.,.,.,.,.,.
c1ccc(C2Nc3ccccc3-c3nc4ccccc4n32)nc1 (stereo unspecified),-,-,-,7.1µM,-,-,19µM
CC1C(=O)C(=O)C=CN1C (stereo unspecified),-,.,.,.,.,.,.
CCN(Cc1ccccc1)C(=O)Cn1c(=O)n(Cc2ccccc2)c(=O)c2c1c1cc(OC)ccc1n2C,-,.,.,0.71µM,.,.,27µM
